Reference: PubChem BioAssay
Calls of active or inactive are those of the source.

Legend:
[1] = test system: PRMT1 (protein arginine N-methyltransferase 1); experiment: PRMT1 binders on small-molecule microarrays, primary screen, biochemical, small-molecule microarray, 635 nm fluorescence (AID 1088); details: small-molecule microarray binding, higher = more signal;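 further: binding of Prmt1 protein to compounds spotted on small-molecule microarray slides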
[2] = yeast growth modulation, basal conditions, primary screen, YJM789 clinical isolate, OD600, 24 h (AID 1089);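 further: growth of clinical yeast isolate S. cerevisiae YJM 789 seeded 1000 cells per well; test concentration not given here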; details: S. cerevisiae YJM789 growth, higher = more signal, called active from +8 up or from −8 down
[3] = fission yeast growth modulation, primary screen, strain 972, OD600, 24 h, no modulator (AID 1090);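 further: basal condition with compound alone and no growth modifier present; test concentration not given here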; details: S. pombe 972 growth, higher = more signal, called active from +8 up or from −8 down
[4] = S. cerevisiae growth modulation with rapamycin, primary screen, strain BY4716, OD600, 96 h (AID 1091); details: higher = more signal, called active from +8 up or from −8 down; further: test concentration not given here
[5] = target: Torsin-1A-interacting protein 2 (Homo sapiens) (UniProt Q8NFQ8); experiment: LULL1 binders on small-molecule microarray, primary screen, cell lysate, human LULL1 lysate, 635/667 nm fluorescence (AID 1092); details: hLULL1 lysate binding, 635 nm fluorescence, higher = more signal;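 further: probe is lysate of COS7 cells overexpressing human LULL1; score merges per-feature 667 nm fluorescence with signal-to-noise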
Torsin-1A-interacting protein 2 (Homo sapiens), sequence (Q8NFQ8 whole entry, looked up): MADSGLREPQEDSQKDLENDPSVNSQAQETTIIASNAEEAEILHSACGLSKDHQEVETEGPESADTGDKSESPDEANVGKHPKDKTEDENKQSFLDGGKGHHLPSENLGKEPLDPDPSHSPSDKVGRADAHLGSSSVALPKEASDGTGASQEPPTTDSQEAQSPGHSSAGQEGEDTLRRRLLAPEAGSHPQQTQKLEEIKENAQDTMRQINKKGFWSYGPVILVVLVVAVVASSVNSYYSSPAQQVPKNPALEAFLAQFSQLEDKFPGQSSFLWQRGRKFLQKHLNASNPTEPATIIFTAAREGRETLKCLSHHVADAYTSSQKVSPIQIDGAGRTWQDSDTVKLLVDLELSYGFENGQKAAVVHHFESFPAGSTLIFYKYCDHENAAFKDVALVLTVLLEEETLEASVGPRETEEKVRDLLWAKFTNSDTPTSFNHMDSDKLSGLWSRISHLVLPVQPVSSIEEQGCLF

[6] = E. coli growth modulation, two-sided OD650, primary screen, E. coli filamentation project, strain DRC41, 24 h (AID 1093); details: OD650, 24 h, higher = more signal, called active from +8 up or from −8 down;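 further: MC1000 strain lacking acrAB efflux and sulA so SOS filamentation is blocked; test concentration not given here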
[7] = small-molecule microarray binders of probe aLefty2, primary screen, biochemical, biotinylated probe, 635/667 nm fluorescence (AID 1094); details: higher = more signal;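 further: score merges spot fluorescence near 667 nm with spot signal-to-noise ratio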
[8] = test system: Noggin (protein binding on small-molecule microarray); experiment: Noggin binders on small-molecule microarray, primary screen, biochemical, 635/667 nm fluorescence (AID 1095); details: 635 nm fluorescence, higher = more signal;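 further: score merges 667 nm feature fluorescence with signal to noise over triplicate slides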
[9] = target: Neurogenic locus notch homolog protein 3 (Homo sapiens) (UniProt Q9UM47); experiment: NOTCH3 binders on small-molecule microarray, primary screen, biochemical, 635/667 nm fluorescence (AID 1096); details: NOTCH3 binding, 635 nm fluorescence, higher = more signal
Neurogenic locus notch homolog protein 3 (Homo sapiens), sequence (Q9UM47 whole entry, looked up): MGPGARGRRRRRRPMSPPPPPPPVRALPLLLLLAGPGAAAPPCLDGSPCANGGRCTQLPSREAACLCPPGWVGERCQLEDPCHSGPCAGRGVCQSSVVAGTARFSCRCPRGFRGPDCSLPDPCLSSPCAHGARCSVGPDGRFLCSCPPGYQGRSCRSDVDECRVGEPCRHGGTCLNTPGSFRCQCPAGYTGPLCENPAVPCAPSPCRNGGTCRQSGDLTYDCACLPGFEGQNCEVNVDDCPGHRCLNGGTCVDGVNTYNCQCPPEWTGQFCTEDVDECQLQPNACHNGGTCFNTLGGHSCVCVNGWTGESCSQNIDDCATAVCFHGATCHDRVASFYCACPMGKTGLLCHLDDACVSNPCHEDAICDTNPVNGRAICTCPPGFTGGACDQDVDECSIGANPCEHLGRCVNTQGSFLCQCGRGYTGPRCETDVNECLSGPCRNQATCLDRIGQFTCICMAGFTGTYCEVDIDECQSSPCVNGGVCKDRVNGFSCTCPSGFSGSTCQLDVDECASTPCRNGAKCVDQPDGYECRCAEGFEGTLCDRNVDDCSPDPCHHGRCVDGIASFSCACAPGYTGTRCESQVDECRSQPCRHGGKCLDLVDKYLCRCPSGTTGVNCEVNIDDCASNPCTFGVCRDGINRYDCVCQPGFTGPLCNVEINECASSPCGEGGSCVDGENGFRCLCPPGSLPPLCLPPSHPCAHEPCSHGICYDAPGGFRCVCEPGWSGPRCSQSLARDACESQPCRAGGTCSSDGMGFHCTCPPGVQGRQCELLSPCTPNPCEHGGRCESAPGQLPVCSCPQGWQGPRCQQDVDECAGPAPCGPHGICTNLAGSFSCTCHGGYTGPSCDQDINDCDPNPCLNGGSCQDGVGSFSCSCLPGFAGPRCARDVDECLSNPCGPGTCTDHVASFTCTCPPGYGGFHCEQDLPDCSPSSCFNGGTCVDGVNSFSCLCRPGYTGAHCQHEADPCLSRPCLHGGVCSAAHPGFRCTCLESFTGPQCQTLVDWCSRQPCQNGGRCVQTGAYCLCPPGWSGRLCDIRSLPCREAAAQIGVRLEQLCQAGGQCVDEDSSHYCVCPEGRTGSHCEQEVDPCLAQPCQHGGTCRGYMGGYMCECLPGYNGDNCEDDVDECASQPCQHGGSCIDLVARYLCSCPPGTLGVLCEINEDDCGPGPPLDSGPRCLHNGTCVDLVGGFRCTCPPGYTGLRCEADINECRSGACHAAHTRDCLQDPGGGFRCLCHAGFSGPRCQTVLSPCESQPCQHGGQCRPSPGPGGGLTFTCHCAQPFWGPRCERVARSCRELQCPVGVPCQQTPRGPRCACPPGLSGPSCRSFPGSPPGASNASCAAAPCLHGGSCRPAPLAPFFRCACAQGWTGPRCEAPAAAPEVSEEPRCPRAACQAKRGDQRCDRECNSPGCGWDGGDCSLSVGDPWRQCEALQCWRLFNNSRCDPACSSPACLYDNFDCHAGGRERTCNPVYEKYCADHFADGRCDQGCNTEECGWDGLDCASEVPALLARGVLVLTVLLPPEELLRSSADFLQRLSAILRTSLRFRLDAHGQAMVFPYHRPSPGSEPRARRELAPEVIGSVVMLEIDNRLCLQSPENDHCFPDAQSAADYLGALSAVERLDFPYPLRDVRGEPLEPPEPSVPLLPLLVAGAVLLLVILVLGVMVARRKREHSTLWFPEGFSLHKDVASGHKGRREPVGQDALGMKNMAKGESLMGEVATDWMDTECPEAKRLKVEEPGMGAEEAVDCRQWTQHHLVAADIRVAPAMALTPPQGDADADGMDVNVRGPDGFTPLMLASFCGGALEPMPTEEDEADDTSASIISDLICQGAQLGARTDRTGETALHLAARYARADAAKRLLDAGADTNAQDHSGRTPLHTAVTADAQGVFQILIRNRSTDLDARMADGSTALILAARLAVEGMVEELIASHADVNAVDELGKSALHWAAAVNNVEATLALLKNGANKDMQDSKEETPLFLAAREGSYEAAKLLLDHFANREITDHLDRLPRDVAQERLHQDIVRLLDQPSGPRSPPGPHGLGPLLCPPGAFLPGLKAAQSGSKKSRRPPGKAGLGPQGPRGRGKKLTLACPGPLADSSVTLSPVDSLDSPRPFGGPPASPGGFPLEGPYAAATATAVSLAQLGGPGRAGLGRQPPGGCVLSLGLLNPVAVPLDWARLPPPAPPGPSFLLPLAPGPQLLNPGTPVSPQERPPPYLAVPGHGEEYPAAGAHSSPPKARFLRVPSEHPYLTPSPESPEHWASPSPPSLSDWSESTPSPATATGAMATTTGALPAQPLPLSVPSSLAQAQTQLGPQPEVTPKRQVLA

[10] = small-molecule microarray binders of probe aEGFR, primary screen, biochemical, biotinylated probe, 635/667 nm fluorescence (AID 1097); details: higher = more signal;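 further: probe is a biotinylated anti-EGFR antibody binding compounds printed on slides; score combines fluorescence near 667 nm and signal to noise of each spot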
[11] = test system: Plasmodium falciparum Sir2 (PF13_0152, Sir2A); experiment: pfSir2 binders on small-molecule microarrays, primary screen, biochemical, small-molecule microarray, 635 nm fluorescence (AID 1098); details: small-molecule microarray binding, fluorescence 635 nm; higher = more signal;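 further: score merges spot fluorescence intensity with its signal-to-noise ratio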
[12] = small-molecule microarray binders of probe aDKK1, primary screen, biochemical, biotinylated probe, 635/667 nm fluorescence (AID 1099); details: higher = more signal;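 further: score merges 667nm spot fluorescence with signal to noise across triplicate slides; reference of the scale not given here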
[13] = small-molecule microarray binders of probe aCHRDL2, primary screen, biochemical, biotinylated probe, 635/667 nm fluorescence (AID 1100); details: higher = more signal
[14] = splicing luciferase reporter signal modulators, primary screen, spliceosome inhibition project, cell-based, HEK293, splice +/- reporter (AID 1101); details: luminescence, 24 h, higher = more signal, called active from +8 up or from −8 down;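 further: HEK293 cells carrying a splicing-competent luciferase reporter gene; test concentration not given here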
[15] = target: Fibroblast growth factor 10 (Homo sapiens) (UniProt O15520); experiment: FGF10 binders on small-molecule microarrays, primary screen, biochemical, small-molecule microarray, 635 nm fluorescence (AID 1102); details: FGF10 binding, fluorescence 635 nm, higher = more signal
Fibroblast growth factor 10 (Homo sapiens), sequence (O15520 whole entry, looked up): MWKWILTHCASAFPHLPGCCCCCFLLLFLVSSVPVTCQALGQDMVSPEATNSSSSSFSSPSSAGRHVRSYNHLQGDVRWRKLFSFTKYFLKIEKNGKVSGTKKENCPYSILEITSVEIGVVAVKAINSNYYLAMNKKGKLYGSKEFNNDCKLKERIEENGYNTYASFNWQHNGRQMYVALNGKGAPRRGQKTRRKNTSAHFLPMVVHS

[16] = test system: glycogen synthase kinase-3 (GSK3A per assay name; protocol says GSK3B); experiment: GSK3 binders on small-molecule microarrays, primary screen, biochemical, small-molecule microarray, 635 nm fluorescence, GSK3A (AID 1103); details: small-molecule microarray binding, fluorescence 635 nm; higher = more signal; further: the record names both GSK3A and GSK3B
[17] = target: Epidermal growth factor receptor (Homo sapiens) (UniProt P00533); experiment: EGFR binders on small-molecule microarrays, primary screen, biochemical, small-molecule microarray, 635 nm fluorescence (AID 1104); details: EGFR binding, higher = more signal;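 further: score merges 667 nm emission intensity with spot signal to noise over triplicate slides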
Epidermal growth factor receptor (Homo sapiens), sequence (P00533 whole entry, looked up): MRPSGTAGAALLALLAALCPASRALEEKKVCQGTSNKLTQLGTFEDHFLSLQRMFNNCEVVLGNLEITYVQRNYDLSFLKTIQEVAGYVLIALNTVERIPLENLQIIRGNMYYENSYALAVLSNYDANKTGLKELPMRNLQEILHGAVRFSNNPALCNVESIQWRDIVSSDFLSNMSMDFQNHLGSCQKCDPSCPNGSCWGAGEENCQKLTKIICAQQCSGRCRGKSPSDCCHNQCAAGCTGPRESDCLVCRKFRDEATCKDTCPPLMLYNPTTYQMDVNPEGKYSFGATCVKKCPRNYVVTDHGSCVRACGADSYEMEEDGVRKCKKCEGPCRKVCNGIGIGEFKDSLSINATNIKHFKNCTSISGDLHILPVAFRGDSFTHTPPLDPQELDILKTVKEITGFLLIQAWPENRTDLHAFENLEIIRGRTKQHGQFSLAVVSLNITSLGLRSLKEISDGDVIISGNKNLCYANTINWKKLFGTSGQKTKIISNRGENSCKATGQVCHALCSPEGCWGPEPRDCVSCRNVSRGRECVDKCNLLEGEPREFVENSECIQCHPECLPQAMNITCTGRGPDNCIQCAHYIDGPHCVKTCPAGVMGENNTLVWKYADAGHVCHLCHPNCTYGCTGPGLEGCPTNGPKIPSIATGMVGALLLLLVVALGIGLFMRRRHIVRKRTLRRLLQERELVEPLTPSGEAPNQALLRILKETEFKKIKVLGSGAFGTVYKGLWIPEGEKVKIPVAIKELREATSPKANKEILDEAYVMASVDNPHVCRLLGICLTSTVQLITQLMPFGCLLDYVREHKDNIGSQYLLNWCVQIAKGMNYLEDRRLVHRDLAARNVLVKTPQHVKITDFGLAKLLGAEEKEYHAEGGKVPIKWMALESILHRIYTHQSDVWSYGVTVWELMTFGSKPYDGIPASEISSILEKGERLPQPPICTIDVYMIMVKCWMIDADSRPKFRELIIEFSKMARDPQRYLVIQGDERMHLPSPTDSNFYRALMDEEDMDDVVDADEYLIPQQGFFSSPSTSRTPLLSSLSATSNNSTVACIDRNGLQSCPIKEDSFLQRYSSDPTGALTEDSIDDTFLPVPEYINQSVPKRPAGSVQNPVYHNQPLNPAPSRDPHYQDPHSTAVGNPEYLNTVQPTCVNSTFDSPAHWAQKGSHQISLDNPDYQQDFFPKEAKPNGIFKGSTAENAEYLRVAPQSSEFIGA

[18] = target: Follistatin-related protein 3 (Homo sapiens) (UniProt O95633); experiment: FSTL3 binders on small-molecule microarrays, primary screen, biochemical, small-molecule microarray, 635 nm fluorescence (AID 1105); details: FSTL3 binding, higher = more signal;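 further: score merges emission near 667 nm and signal to noise per printed spot across three slides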
Follistatin-related protein 3 (Homo sapiens), sequence (O95633 whole entry, looked up): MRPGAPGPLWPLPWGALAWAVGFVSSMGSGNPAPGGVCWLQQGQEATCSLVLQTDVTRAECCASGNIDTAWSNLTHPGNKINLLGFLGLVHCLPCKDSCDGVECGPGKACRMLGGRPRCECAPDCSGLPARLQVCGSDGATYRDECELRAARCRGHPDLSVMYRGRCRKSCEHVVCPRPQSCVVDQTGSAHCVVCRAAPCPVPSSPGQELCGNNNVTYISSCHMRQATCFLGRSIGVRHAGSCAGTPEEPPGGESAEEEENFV

[19] = target: Dickkopf-related protein 1 (Homo sapiens) (UniProt O94907); experiment: DKK1 binders on small-molecule microarrays, primary screen, biochemical, small-molecule microarray, 635 nm fluorescence scan (AID 1106); details: DKK1 binding, higher = more signal;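 further: score merges emission near 667 nm with signal to noise over three replicate slides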
Dickkopf-related protein 1 (Homo sapiens), sequence (O94907 whole entry, looked up): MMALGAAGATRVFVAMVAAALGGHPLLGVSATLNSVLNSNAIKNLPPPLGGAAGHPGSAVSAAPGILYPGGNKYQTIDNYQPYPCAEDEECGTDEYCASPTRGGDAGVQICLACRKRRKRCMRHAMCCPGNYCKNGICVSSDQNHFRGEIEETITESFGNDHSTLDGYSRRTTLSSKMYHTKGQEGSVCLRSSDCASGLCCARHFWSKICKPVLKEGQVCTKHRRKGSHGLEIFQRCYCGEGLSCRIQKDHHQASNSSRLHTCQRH

[20] = test system: Inhibin beta A chain (activin A); experiment: INHBA (activin A) binders on microarrays, primary screen, biochemical, small-molecule microarray, 635 nm fluorescence scan (AID 1107); details: small-molecule microarray binding, higher = more signal;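 further: mouse activin A protein probed at 4.33 µg/mL on printed slides; score merges bound-protein fluorescence near 667 nm with spot signal-to-noise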

Structure (SMILES)	composite z-score [1]	z-score [2]	z-score [3]	z-score [4]	composite z-score [5]	z-score [6]	composite z-score [7]	composite z-score [8]	composite z-score [9]	composite z-score [10]	composite z-score [11]	composite z-score [12]	composite z-score [13]	z-score [14]	composite z-score [15]	composite z-score [16]	composite z-score [17]	composite z-score [18]	composite z-score [19]	composite z-score [20]
COC(=O)[C@@]1(CCC(=O)OC(C)(C)C)N=C(c2ccc(OCCCO)cc2)O[C@H]1c1ccccc1	0.899	-0.144 (inactive)	-2.78 (inactive)	3.15 (inactive)	1.29	-2.76 (inactive)	0.0478	-0.105	0.194	-0.125	1.22	0.592	0.997	0.509 (inactive)	-0.19	-0.0344	-1.03	-0.808	-0.239	0.501
COc1ccc([Si](C)(C)[C@H]2[C@H](CCO)O[C@@]3(C(=O)N(Cc4ccccc4)c4ccc(N5CCCCC5=O)cc43)[C@@H]2C)cc1	1.56	0.296 (inactive)	-0.158 (inactive)	1.97 (inactive)	1.9	0.587 (inactive)	-0.17	1.23	0.932	-0.123	1.06	-0.0725	0.104	-2.11 (inactive)	0.884	0.737	0.199	0.579	-0.0075	0.301
CC(C)N1CC=CC23O[C@@H]4C=CCOC(=O)[C@@H]4[C@H]2C(=O)N(CCCCCO)[C@@H]3C1=O (stereo not given in full)	0.637	-1.04 (inactive)	-0.288 (inactive)	-2.25 (inactive)	2.64	3.13 (inactive)	-0.137	-0.325	-0.107	-0.111	0.818	-0.288	0.248	-1.54 (inactive)	-0.927	-0.69	-0.0616	-0.266	-0.758	0.66
CC[C@@H]1C=C(C(=O)O)[C@H](c2cccc3ccccc23)N1S(=O)(=O)c1ccc(C)cc1	0.479	-0.118 (inactive)	1.49 (inactive)	-0.168 (inactive)	3	-0.428 (inactive)	-0.0537	0.0891	0.814	-0.0356	0.819	0.0149	0.0792	0.756 (inactive)	0.51	0.466	0.294	0.495	0.153	1.02
COCCOC(=O)N1C(=O)[C@@]2(c3cc(C#CC4(O)CCCCCC4)ccc31)[C@H](C(=O)Nc1nc3ccccc3s1)[C@H]1C(=O)O[C@H](c3ccccc3)[C@H](c3ccccc3)N1[C@@H]2c1ccccc1OCCO	1.55	0.976 (inactive)	0.249 (inactive)	2.12 (inactive)	2.89	1.26 (inactive)	-0.0575	1.38	1.11	0.0857	1.07	0.199	0.365	-0.616 (inactive)	1.3	1.29	0.38	1.05	0.287	-0.0079
CCOC(=O)[C@H]1C/C=C/C[C@H](C(=O)OCC)C(=O)O[C@H]2[C@@H](OC)O[C@H](CO)[C@@H](OC(=O)c3ccc(Br)cc3)[C@@H]2OC1=O	0.419	-0.436 (inactive)	-0.316 (inactive)	2.17 (inactive)	0.796	-0.67 (inactive)	-0.0653	0.197	0.415	-0.116	-0.009	-0.444	0.44	-1.25 (inactive)	0.88	-0.51	0.0445	0.366	0.34	0.802
CC(C)=CCCC(C)=CC(O)C1C=CC2C(=O)N(c3ccccc3)C(=O)C2N1Nc1ccc(C(C)C)cc1 (stereo not given)	0.629	0.437 (inactive)	0.834 (inactive)	1.07 (inactive)	3	-0.589 (inactive)	0.0937	0.0026	1.05	-0.0234	0.855	-0.0008	0.816	0.433 (inactive)	0.691	0.615	-0.0514	0.966	-0.609	0.583
CC(C)CN1C(=O)[C@@]2(c3ccc([N+](=O)[O-])cc3)CC(=O)N(C3CCCCC3)[C@@H]2c2ccc(CO)cc21	-1.13	0.0926 (inactive)	0.612 (inactive)	-1.78 (inactive)	-0.709	0.733 (inactive)	-0.113	-1.13	-0.626	-0.261	0.103	-0.0495	0.867	0.256 (inactive)	-0.935	-1.27	-1.31	-1.21	-1.38	0.294
CCOC(=O)C[C@H]1[C@H](OC(=O)c2ccc(-c3ccccc3)cc2)[C@@H](NC(=O)c2ccccc2)c2cc(OCCCO)ccc2N1C(=O)c1ccc2ccccc2n1	0.316	-1.04 (inactive)	0.0452 (inactive)	0.545 (inactive)	1.23	-0.751 (inactive)	0.0769	0.0388	0.742	-0.0031	-0.0092	0.32	0.339	0.00513 (inactive)	0.47	0.538	-0.0158	0.309	0.234	-0.466
COc1ccc(C(=O)Nc2ccc(CN3C(=O)[C@]4(O[C@H](CC(=O)N5CCC[C@H]5CO)[C@@H]([Si](C)(C)c5ccc(OC)cc5)[C@@H]4C)c4ccccc43)cc2)cc1	1.54	-0.676 (inactive)	0.173 (inactive)	-0.539 (inactive)	2.57	-0.481 (inactive)	-0.124	1.35	1.1	-0.12	1.46	-0.314	0.0167	1.76 (inactive)	0.679	0.573	0.352	0.683	0.545	0.0938
